Measurements reported in PubChem BioAssay AID588473 (Sanford-Burnham Center for Chemical Genomics, 2011).
Hit rate of the full screen: of about 350,000 compounds, about 1,600 (0.46%) were called active. For the sample, actives were picked, then their nearest neighbours and some compounds at random. Unmarked numbers belong to inactive results.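 How the source made its calls: active means activation of at least 50%, plus an integration ratio under a set limit after plate pattern correction; inactive means the rest.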

Tested on: CRF-binding protein / CRF receptor 2 complex (human)
Test: activators of CRF-R2 with CRF-BP – cell-based, HEK293, calcium dye fluorescence, uHTS, primary screen (AID 588473);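 further: plate controls were neutral control wells without compound for no effect and CRF at EC100 for full effect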
Conditions: calcium dye fluorescence (FLIPR), at 13.2 µM, active compounds read high, percent of saturating CRF peptide response

Structure (SMILES) | activation
CCN(Cc1ccncc1)C(=S)Nc1ccccc1C | -0.24%
CCOC(=O)Cc1c(C)nc2c(C#N)c(C)nn2c1C | -2.38%
CCc1ccccc1N1CN(Cc2ccco2)CNC1=S | 80.2% (active)
CCN(CC)c1ccc2cc(C(N)=O)/c(=N\NC(=O)c3ccncc3)oc2c1 | 264% (active)
CCN1/C(=C/c2ccc3ccc(C)cc3[n+]2CC)Sc2ccccc21 | 143% (active)
CCOc1ccc2nc(N3CCCN(C(=O)Nc4ccccc4C)CC3)c(C#N)cc2c1 | 53.4% (active)
COc1ccc(C(=O)OCC(=O)NCC2CCCCC2)cc1S(=O)(=O)N1CCCc2ccccc21 | 1.36%
O=C(O)/C=C/c1ccc(S(=O)(=O)N2CCCCCC2)cc1 | -6.06%
COc1ccc(-c2ocnc2C(=O)Nc2ccc3c(c2)CCC3)cc1 | 1.68%
Nc1c(C(=O)c2cccs2)sc2nsc(SCCN3CCCCC3)c12 | 147% (active)
COc1ccc([C@H]2CC(=O)C=C(/C=C/c3ccc(Cl)cc3)C2)cc1 | 2.34%
CCOc1ccccc1C1CC(c2ccccc2)Nc2nc(N)nn21 (centres undefined) | 8.41%
O=C(NC(Nc1nc2ccc([N+](=O)[O-])cc2s1)(C(F)(F)F)C(F)(F)F)c1ccccc1 | 69.9% (active)
CCNc1nc(Oc2ccc(C(=O)OC)cc2)nc(N2CCOCC2)n1 | 1.34%
CC1=CC(=C(C#N)c2nc3ccccc3s2)C=C(C)N1c1ccc(F)cc1F | 119% (active)
COc1cc(C(=O)NNC(=O)CN2C(=O)NC3(CCCC3)C2=O)cc(OC)c1OC | 0.66%
N#Cc1c(-c2ccc(F)cc2)cc(C2CC2)nc1SCC(=O)c1cccs1 | 76.4% (active)
CCCCNC(=O)C(C)N(CCN(C)C)C(=O)CCCN1C(=O)NC(c2ccc(Cl)cc2)C(C(=O)OCc2ccccc2)=C1C (centres undefined) | -0.71%
CCOC(=O)CC1C(=O)NCCN1c1nc2c(C)cccn2c(=O)c1/C=C1\SC(=S)N(C(C)CC)C1=O (centres undefined) | 177% (active)
O=C(CCc1nc(-c2ccccc2)no1)Nc1cccc(C(=O)NC2CC2)c1 | -1.3%

Structure (SMILES) | activation
c1ccc(C(=NNc2nc3ccccc3s2)c2ccccn2)cc1 | 5.4%
CC(C)c1ccc(NC(=O)Cn2ncc3ccccc32)cc1 | -4.37%
COc1cc(NC(=O)c2ccccc2NS(=O)(=O)c2ccc(Cl)s2)cc(OC)c1 | 59.3% (active)
O=C(NCCc1ccccc1Cl)C1CCC(=O)N(CCCc2ccccc2)C1 (centres undefined) | -1.43%
N#C/C(=C\C1=C(N2CCOCC2)C(=C\c2ccccc2)/CC1)C(=O)Nc1ccccc1F | 10.9%
Cc1cccn2c(=O)c(/C=C(\C#N)C(N)=O)c(N3CCCCCC3)nc12 | -2.5%
Cc1ccc(CN(C)C[C@@H]2OCc3cnnn3CCCC(=O)N([C@@H](C)CO)C[C@H]2C)cc1 | 0.05%
O=C(COc1ccc(Cl)cc1)NC(=S)Nc1ccccc1N1CCOCC1 | 1.42%
CCOC(=O)/C(C#N)=C/c1ccc(N2CCCCC2)cc1 | 69.9% (active)
Cc1ccc(NC(=O)COc2ccc(/C=N\NC(=O)c3cccnc3)cc2)cc1C | 0.37%
CC(C)CC(O)C1CCN(C(=O)CCc2nnc(-c3ccc4c(c3)OCO4)o2)CC1 (centres undefined) | -0.38%
O=C(O)C1OC(C(=O)O)C2C1C(F)(F)C2(F)F (centres undefined) | 0.58%
COc1cc(OC)cc(C(=O)NCC(=O)OCC(=O)NC(C)CCc2ccccc2)c1 (centres undefined) | -1.06%
COc1ccc(/C=C(\C#N)C(=O)OCC(=O)N(C)C2CCS(=O)(=O)C2)cc1 (centres undefined) | -0.47%
CSc1nsc(SCC(=O)Nc2cc(C(=O)O)ccc2C)n1 | -1.07%
CC1CC1C(=O)OCC(=O)Nc1cccc(F)c1 (centres undefined) | 1.09%
O=c1c2cc(Br)ccc2nc(-c2cccc(Cl)c2)n1O | 66.9% (active)
Cn1cccc1/C=C1\SC(=S)N(NC(=O)c2ccc(Cl)cc2)C1=O | 0.66%
Cc1cc2nc3c(=O)n(Cc4ccccc4)c(=O)[nH]c3nc2cc1N | 89.5% (active)
CCCN(CC(=O)Nc1ccc(C(N)=O)cc1)CC(=O)Nc1ccccc1C | -1.42%

Structure (SMILES) | activation
O=C(Nc1cccc(S(=O)(=O)NC2=NCCC2)c1)C1CCCCC1 | 1.06%
CC1=C/C(=N\S(=O)(=O)c2ccccc2)C(C(C)C)=CC1=O | 81.3% (active)
COc1ccc(CNC(=O)CN2CCC(n3nnc4cc(F)ccc43)CC2)cc1 | 0.03%
CCOC(=O)c1nnn2c3ccccc3c(=O)n(C)c12 | 0.18%
CCCN(CCC)c1ccc(C(O)c2nnc(-c3ccccc3)o2)cc1 (centres undefined) | -0.49%
O=C(NNC(=S)NC(=O)c1cn(-c2ccccc2)nc1-c1ccccc1)c1ccncc1 | 27.4%
O=C(Nc1cc2c3c(c1)C1CCCC1CN3CC1CCCC21)c1ccc([N+](=O)[O-])cc1 (centres undefined) | -3.97%
Cc1cccc2c1-c1sc(C(=O)NCCCN3CCc4ccccc4C3)cc1CO2 | 3.21%
Cn1c(=O)c2c(nc(N3CCOCC3)n2CCNC2=NCCC2)n(C)c1=O | -1.41%
CC/C(=N\O)C(C)(C)/[N+]([O-])=C/c1ccc(Br)cc1 | 0.05%
CCOc1ccc(C(=O)NC2CCN(C(=O)Nc3ccccc3OC)CC2)cc1 | 1.14%
O=C1/C(=C/c2ccc(F)cc2)SC(=S)N1NS(=O)(=O)c1ccccc1 | -2.42%
Cc1cc(NS(=O)(=O)c2ccc(NC(=O)C(C)Oc3cccc(C)c3C)cc2)nc(C)n1 (centres undefined) | -1.14%
Cc1ccccc1NC(=S)NC(=O)Cc1ccc(Cl)cc1 | 46%
C[C@@H]1NS(=O)(=O)c2cc(Cl)ccc2O[C@@H]1c1ccccc1 | -1.15%
CCCNC(=O)c1ccc(N2CCC3(CC2)CC(c2ccc(Cl)cc2)=NO3)c([N+](=O)[O-])c1 | 0.95%
COc1cccc(CNS(=O)(=O)c2ccc3c(c2)N(C(C)=O)CCS3)c1 | 1.61%
C=C1CCN([C@@H](Cc2ccccc2)C(=O)N2CCOCC2)S(=O)(=O)c2ccccc21 | 1.4%
COc1cc(/C=C2\C(=N)N3N=C(CC(=O)N4CCOCC4)SC3=NC2=O)cc(OC)c1OC | -0.4%
